In experiment [1] the target is Lysosomal acid glucosylceramidase (Homo sapiens) (UniProt P04062). The experiment can be described thus: Glucocerebrosidase-p2 (AID 348; in the data active means potency below about 10 µM; further: potency means the concentration at half of the fitted maximal effect). To be noted: purified GBA, blue fluorogenic substrate, 40 min. An outline of the steps: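 Compounds titrated from 0.6 nM upwards against 0.2 nM enzyme in pH 5.9 citric acid/KH2PO4, taurocholate, tween-20; blue fluorogenic substrate 80 uM, 40 min room temperature, stopped and read Ex 365/Em 440 for AC50.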
Chain of Lysosomal acid glucosylceramidase (Homo sapiens) (P04062 whole entry, looked up): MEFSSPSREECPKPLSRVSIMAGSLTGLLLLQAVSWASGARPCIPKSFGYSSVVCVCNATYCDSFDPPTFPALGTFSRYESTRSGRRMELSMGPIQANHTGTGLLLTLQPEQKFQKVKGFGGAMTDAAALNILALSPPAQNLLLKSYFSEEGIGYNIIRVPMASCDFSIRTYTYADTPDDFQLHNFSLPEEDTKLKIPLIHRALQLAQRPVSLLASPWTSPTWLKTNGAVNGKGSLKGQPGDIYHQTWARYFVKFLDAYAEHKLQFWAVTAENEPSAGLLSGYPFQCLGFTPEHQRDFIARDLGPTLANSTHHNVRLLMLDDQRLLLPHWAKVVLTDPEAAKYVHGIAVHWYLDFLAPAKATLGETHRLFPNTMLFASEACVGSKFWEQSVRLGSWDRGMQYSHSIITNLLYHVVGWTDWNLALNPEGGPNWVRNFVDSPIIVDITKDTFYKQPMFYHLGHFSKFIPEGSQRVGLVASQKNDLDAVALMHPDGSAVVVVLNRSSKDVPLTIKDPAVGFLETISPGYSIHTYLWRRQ

Experiment [2] can be described thus: AP1 Signaling Pathway (AID 357; active means well fitted curve in either direction with a large enough effect, not every such curve was filed as active;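 further: ME-180 reporter cells stimulated with EGF at its EC50 level; on the % scale 0 is the no-effect control and ±100 the full control effect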). The note with it: ME-180 AP-1-bla reporter, EGF-induced, beta-lactamase ratio, 5 h; at 7.69 µM (top of the series) unless noted. In outline:
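Cells are seeded overnight, exposed to compound titrations and an EC50 level of EGF for 5 hours at 37 °C, then loaded with CCF4 dye for 2.5 hours. Beta-lactamase activity under the AP-1 element is read as a blue/green ratio.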

In experiment [3] the target is Cytochrome P450 1A2 (Homo sapiens) (UniProt P05177). The experiment can be described thus: p450-cyp1a2 (AID 410; calls by dose curve; further: potency means the concentration at half of the fitted maximal effect). The note with it: recombinant CYP1A2, luciferin-ME demethylation, luminescence; series mostly up to 57 µM. An outline of the steps: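 Inhibition was calculated relative to 57 uM furafylline (full inhibition). The reaction used human CYP1A2 at 20nM with Luciferin-ME at its Km, 100uM, driven by an NADPH-regenerating system for 60 min at room temperature.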
Chain of Cytochrome P450 1A2 (Homo sapiens) (P05177 whole entry, looked up): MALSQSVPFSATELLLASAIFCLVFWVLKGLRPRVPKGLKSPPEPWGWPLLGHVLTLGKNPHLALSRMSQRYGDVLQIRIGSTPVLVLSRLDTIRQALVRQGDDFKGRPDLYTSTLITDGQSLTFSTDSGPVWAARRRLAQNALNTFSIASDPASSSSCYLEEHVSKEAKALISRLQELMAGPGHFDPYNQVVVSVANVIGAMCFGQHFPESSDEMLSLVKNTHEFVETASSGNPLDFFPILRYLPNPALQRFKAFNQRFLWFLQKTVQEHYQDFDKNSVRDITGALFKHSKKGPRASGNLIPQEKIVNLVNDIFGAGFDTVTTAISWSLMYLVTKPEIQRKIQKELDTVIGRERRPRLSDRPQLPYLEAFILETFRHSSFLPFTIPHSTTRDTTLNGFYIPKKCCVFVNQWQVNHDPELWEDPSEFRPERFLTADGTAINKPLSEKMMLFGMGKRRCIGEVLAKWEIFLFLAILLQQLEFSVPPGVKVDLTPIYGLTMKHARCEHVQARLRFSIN

The target in experiment [4] is Glucocorticoid receptor (Homo sapiens) (UniProt P04150). The experiment can be described thus: GR-GFP Redistribution (AID 450;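 active means compounds whose dose series gives a full or clear partial fitted curve of increased nuclear translocation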; further: potency means the concentration at half of the fitted maximal effect). To be noted: U2OS GR-GFP nuclear translocation, laser cytometry, 2 h.
Chain of Glucocorticoid receptor (Homo sapiens) (P04150 whole entry, looked up, the tested form may be a part): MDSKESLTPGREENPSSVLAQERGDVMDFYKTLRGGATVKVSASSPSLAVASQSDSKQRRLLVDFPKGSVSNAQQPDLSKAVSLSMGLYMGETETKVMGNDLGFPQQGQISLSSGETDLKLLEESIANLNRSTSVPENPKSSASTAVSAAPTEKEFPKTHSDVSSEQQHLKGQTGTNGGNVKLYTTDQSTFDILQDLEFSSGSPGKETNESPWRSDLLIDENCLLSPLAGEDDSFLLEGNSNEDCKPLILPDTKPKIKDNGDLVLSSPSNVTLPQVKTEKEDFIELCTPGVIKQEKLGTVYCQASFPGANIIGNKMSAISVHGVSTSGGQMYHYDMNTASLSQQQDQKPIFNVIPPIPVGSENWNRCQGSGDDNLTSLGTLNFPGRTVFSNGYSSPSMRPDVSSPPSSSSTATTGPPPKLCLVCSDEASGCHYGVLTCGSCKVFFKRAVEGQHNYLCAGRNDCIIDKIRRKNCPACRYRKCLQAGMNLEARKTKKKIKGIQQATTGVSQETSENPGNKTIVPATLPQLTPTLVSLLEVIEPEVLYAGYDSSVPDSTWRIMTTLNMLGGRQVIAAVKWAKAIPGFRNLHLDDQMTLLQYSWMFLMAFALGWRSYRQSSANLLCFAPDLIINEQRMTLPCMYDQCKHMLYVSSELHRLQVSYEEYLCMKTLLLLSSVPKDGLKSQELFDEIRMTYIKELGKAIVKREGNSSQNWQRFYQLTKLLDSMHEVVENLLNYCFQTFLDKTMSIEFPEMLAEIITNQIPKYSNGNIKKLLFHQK
For experiment [5] the target is unchanged. Briefly: GR-EFC Redistribution (AID 451; calls by dose curve; further: potency means the concentration at half of the fitted maximal effect). To be noted: CHO-K1 GR-EFC translocation, beta-gal luminescence, 2 h. An outline of the steps: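 Translocation of GR-ED fusion to nuclear EA restores b-gal, read by luminescence after 1 h room-temperature detection. Engineered CHO-K1 biosensor cells, 1,000/well, exposed 2 h at 37 C to titrations up to 46 uM final.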

Experiment [6] addresses Mitogen-activated protein kinase 10 (Mus musculus) (UniProt Q61831). The experiment can be described thus: JNK3 AlphaScreen Assay (AID 530; active means well fitted curve in either direction with a large enough effect, not every such curve was filed as active;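 further: kinase came from lysate of stimulated human HepG2 cells; signal reports phosphorylation of biotinylated GST-cJun 1-79 at Ser73 with 10 µM ATP; on the % scale 0 is the no-effect control and ±100 the full control effect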). The note with it: JNK3 lysate, c-Jun phosphorylation; series mostly up to 57.1 µM. In outline: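 Room-temperature AlphaScreen kinase assay; pre-activated HepG2 lysate as JNK3 source, biotin-GST-cJun(1-79) substrate, 10 uM ATP, compound 15 min preincubation.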
A general note: Bead proximity is the source of the signal in Alpha formats.

Experiment [7] is described as follows: qHTS Assay for Identification of Small Molecule Agonists for Hypoxia Response Element Signaling Pathway (AID 914; active means well fitted activation curve with a large enough effect in the signal ratio, with a control signal flat, not every such curve was filed as active; the % refers to the signal ratio; further: potency means the concentration at half of the fitted maximal effect). To be noted: ME-180 HRE-bla reporter, beta-lactamase ratio, CoCl2, 17 h; activation: stronger effect = higher value. In outline:
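HRE-bla ME-180 cells with beta-lactamase reporter under hypoxia response element, compounds with EC50 CoCl2 for 17 hours at 37 C. CCF4 substrate, 460nm/530nm emission ratio gave %Activity; AC50 from titration series.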
In general terms: qHTS replaces the single test concentration by a dilution series.

Experiment [8] in a line: qHTS Assay for Lipid Storage Modulators (AID 1519; calls by dose curve). To be noted: Drosophila S3 cells, BODIPY lipid droplet/cell ratio, laser cytometry, cells loaded with oleic acid. In outline: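 Cells seeded at 5,000 per well were treated with compounds over a concentration series and loaded with oleic acid (400 uM, as added). Lipid droplet fluorescence (488 nm excitation, 500-530 nm channel) was read by laser-scanning cytometry and normalized to 20 uM Triacsin C.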

In experiment [9] the target is Dual specificity protein kinase CLK4 (Homo sapiens) (UniProt Q9HAZ1). The experiment can be described thus: qHTS Assay for Inhibitors of CDC-like Kinase 4 (Kinase-Glo Assay) (AID 1770). Further: on the % scale 0 is the no-effect control and ±100 the full control effect; nearly all actives have a fitted effect of over 65% in size. To be noted: recombinant Clk4, Kinase-Glo ATP depletion luminescence; series mostly up to 66.7 µM. In outline:
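Inhibition was judged from remaining ATP, measured by Ultra-Glo luciferase bioluminescence after Clk4 (25 nM) had acted on RS peptide at 1 uM ATP for 4.5 hours, room temperature.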

For experiment [10] the target is unchanged. The experiment can be described thus: qHTS Assay for Inhibitors of CDC-like Kinase 4 (ADP-Glo Assay) (AID 1771). Further: on the % scale 0 is the no-effect control and ±100 the full control effect; nearly all actives have a fitted effect of over 70% in size. The note with it: recombinant CLK4, ADP-Glo luminescence; series mostly up to 80 µM. In outline: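 Kinase reaction: Clk4 at 25 nM, RS repeat peptide substrate at 100 uM, ATP at 1 uM, 1 hr, room temperature. Product ADP detected as luciferase signal via ADP-Glo.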

For experiment [11] the target is unchanged. Briefly: qHTS Assay for Inhibitors of CDC-like Kinase 4 (ADP-FP Assay) (AID 1795). Further: on the % scale 0 is the no-effect control and ±100 the full control effect; nearly all actives have a fitted effect of over 60% in size. The note with it: Transcreener ADP fluorescence polarization; series mostly up to 50 µM. In outline:
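Inhibition of ADP formation by 6.25 nM Clk4 is measured using 1 uM ATP and 100 uM RS repeat peptide over one hour. Produced ADP displaces a fluorescent tracer from antibody, lowering polarization.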

Experiment [12] concerns the target Ubiquitin carboxyl-terminal hydrolase 1 (Homo sapiens) (UniProt O94782). The experiment can be described thus: Inhibitors of USP1/UAF1: Pilot qHTS (AID 504865).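 Further: rhodamine fluorescence freed from ubiquitin-rhodamine substrate followed over time; top concentration of the series differs between compounds; on the % scale 0 is the no-effect control and ±100 the full control effect; nearly all actives have a fitted effect of over 35% in size.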 The note with it: purified USP1/UAF1, Ub-rhodamine cleavage fluorescence; series mostly up to 54.9 µM. An outline of the steps: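 Kinetic fluorescence assay: 1nM USP1/UAF1, 15 min compound preincubation, then 150nM Ub-Rho; 480/540 nm.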

Experiment [13] can be described thus: Counterscreen qHTS for small molecule stabilizers of the endoplasmic reticulum resident proteome: GLuc-NoTag assay (AID 1508627).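 Further: SH-SY5Y cells given compound then 100 nM thapsigargin to empty ER calcium; 0% = thapsigargin alone and -100% = DMSO vehicle control.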 The note with it: Gaussia luciferase NoTag secretion counterscreen, luminescence, thapsigargin 100 nM for final 4 h; series mostly up to 76.4 µM. In outline:
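Luminescence of Gaussia luciferase secreted into the medium (coelenterazine, 0.07x final, unlysed cells) was the read-out. Human SH-SY5Y neuroblastoma cells constitutively secreting untagged GLuc received compound for 19 h, then 100 nM thapsigargin for 4 h.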

Experiment [14] in a line: Confirmatory qHTS for small molecule stabilizers of the endoplasmic reticulum resident proteome: Secreted ER Calcium Modulated Protein (SERCaMP) assay (AID 1508628). Further: nearly all actives have a fitted effect of over 40% in size. Further: potency means the concentration at half of the fitted maximal effect. The note with it: SERCaMP secreted luciferase ER calcium/proteostasis reporter; series mostly up to 76.3 µM. An outline of the steps: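 We seeded SH-SY5Y-GLuc-SERCaMP cells, added compounds (three concentrations in the primary run, eleven up to 76.6 uM in confirmation), incubated 16 h, depleted ER calcium with thapsigargin, and read luciferase 4 h later.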

A short description of experiment [15]: Cell Viability qHTS for small molecule stabilizers of the endoplasmic reticulum resident proteome (AID 1508629).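 Further: human SH-SY5Y neuroblastoma cells carrying the GLuc-SERCaMP reporter; compound exposure about 46 h in total before the viability read; on the % scale 0 is the no-effect control and ±100 the full control effect.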 The note with it: cell viability counter-screen, 100 nM thapsigargin for final 4 h.
A short description of experiment [16]: NFAT Signaling Pathway (AID 444; active means well fitted curve in either direction with a large enough effect, not every such curve was filed as active;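 further: carbachol stimulus at about its EC50 of 1 µM final; on the % scale 0 is the no-effect control and ±100 the full control effect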). The note with it: Jurkat NFAT-bla M1, carbachol, beta-lactamase ratio, 5 h; at 7.69 µM (top of the series) unless noted. An outline of the steps:
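Read-out: CCF4 FRET ratio (460 nm/530 nm) after 1 h RT dye loading, used for %activity and AC50 from titration series. Cells: Jurkat NFAT-β-lactamase/M1 line, treated with compound plus 1 uM carbachol for 5 h, 37 °C.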

Experiment [17] is described as follows: Stat Signaling Pathway (AID 446; active means well fitted curve in either direction with a large enough effect, not every such curve was filed as active). The note with it: ME-180 (cervical carcinoma) SIE beta-lactamase reporter, IL-6 stimulated, 5 h; at 7.69 µM (top of the series) unless noted. In outline:
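IL-6/STAT signaling read in ME-180 cells via an SIE beta-lactamase reporter. Stimulus was 40 pM IL-6 (its AC50) for 5 hrs, so both activation and inhibition register.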

Experiment [18] deals with 3',5'-cyclic-AMP phosphodiesterase 4B (Homo sapiens) (UniProt Q07343). The experiment can be described thus: qHTS Assay for Inhibitors of PDE-IV (AID 607; active means well fitted activation curve with a large enough effect in the main read-out, with a control signal flat, not every such curve was filed as active; further: % of control where 0% means no effect). To be noted: HEK293 ACTOne CNG channel cells, membrane potential fluorescence; series mostly up to 22.9 µM. An outline of the steps: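 Live HEK293 cells with a modified cyclic nucleotide-gated (CNG) channel report intracellular cAMP via membrane-potential dye fluorescence (ex 535/em 590 nm). Endogenous PDE-IV was targeted. Compounds were tested at up to 22.9 uM final; RO 20-1724 100 uM served as control.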
Chain of 3',5'-cyclic-AMP phosphodiesterase 4B (Homo sapiens) (Q07343 whole entry, looked up): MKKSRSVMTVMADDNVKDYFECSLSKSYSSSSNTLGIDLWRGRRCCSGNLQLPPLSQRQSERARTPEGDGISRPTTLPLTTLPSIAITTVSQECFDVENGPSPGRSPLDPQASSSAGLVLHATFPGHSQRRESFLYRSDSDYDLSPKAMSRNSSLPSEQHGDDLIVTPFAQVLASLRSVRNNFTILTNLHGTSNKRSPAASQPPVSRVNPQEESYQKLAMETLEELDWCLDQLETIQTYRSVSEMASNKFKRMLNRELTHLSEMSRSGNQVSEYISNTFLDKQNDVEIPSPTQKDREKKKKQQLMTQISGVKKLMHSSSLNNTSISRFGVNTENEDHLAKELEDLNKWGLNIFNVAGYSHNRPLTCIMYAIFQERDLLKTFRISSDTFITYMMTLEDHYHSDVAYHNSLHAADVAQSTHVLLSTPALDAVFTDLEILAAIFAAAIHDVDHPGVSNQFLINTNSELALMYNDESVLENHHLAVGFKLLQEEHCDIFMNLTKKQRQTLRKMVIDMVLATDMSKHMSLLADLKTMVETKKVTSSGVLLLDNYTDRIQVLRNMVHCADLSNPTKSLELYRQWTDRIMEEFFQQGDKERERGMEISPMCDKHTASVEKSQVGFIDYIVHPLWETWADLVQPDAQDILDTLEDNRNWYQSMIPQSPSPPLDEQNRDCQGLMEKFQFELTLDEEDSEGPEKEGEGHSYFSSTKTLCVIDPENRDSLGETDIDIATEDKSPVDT

In experiment [19] the target is Cytochrome P450 3A4 (Homo sapiens) (UniProt P08684). The experiment can be described thus: qHTS Assay for Activators of Cytochrome P450 3A4 (AID 885). Further: nearly all actives have a fitted effect of over 65% in size. To be noted: recombinant CYP3A4, Luciferin-PPXE luminescence, 60 min; series mostly up to 57.1 µM. In outline: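 Quantitative HTS format: compounds preincubated with 20nM human CYP3A4 and Luciferin-PPXE substrate at KM, reaction started by NADPH regeneration, stopped after 60 min, luciferase luminescence read 20 min later.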
Chain of Cytochrome P450 3A4 (Homo sapiens) (P08684 whole entry, looked up): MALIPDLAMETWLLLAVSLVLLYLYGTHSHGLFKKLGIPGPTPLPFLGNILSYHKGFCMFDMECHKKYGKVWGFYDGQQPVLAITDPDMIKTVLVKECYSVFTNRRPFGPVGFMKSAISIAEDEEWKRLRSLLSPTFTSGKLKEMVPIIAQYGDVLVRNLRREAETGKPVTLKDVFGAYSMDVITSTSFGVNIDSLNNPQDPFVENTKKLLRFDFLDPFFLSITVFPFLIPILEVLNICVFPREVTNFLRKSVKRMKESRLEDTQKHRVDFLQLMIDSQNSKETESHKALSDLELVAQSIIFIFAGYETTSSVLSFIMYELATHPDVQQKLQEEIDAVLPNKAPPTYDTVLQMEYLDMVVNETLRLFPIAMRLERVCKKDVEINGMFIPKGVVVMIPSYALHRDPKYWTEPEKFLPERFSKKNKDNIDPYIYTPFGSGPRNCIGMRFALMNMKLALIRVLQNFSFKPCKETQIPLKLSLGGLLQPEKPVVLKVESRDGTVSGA

Records with an inconclusive call do not appear. Active and inactive are the calls of the source. Unless noted, the call rests on the fitted dose curve; in most records, active means well fitted curve in the direction sought with a large enough effect; inconclusive means small, poorly fitted or top-dose-only effect, or another doubt; inactive means no such curve, though single readings can be large; an effect the other way counts as inactive or inconclusive. Bounds are passed on as bounds.

Chain of Dual specificity protein kinase CLK4 (Homo sapiens) (Q9HAZ1 whole entry, looked up): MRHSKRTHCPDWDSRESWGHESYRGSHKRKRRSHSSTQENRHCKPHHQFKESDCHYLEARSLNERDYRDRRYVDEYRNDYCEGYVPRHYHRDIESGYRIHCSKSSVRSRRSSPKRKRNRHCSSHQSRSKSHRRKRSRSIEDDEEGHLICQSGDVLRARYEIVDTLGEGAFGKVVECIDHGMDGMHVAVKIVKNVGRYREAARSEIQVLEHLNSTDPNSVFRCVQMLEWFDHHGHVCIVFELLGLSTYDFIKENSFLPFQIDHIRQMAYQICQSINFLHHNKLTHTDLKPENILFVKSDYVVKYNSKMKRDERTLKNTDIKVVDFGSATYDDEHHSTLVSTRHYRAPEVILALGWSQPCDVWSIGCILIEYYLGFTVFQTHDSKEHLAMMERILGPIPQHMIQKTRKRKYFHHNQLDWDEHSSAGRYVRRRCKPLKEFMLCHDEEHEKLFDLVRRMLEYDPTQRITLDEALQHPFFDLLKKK
Chain of Ubiquitin carboxyl-terminal hydrolase 1 (Homo sapiens) (O94782 whole entry, looked up): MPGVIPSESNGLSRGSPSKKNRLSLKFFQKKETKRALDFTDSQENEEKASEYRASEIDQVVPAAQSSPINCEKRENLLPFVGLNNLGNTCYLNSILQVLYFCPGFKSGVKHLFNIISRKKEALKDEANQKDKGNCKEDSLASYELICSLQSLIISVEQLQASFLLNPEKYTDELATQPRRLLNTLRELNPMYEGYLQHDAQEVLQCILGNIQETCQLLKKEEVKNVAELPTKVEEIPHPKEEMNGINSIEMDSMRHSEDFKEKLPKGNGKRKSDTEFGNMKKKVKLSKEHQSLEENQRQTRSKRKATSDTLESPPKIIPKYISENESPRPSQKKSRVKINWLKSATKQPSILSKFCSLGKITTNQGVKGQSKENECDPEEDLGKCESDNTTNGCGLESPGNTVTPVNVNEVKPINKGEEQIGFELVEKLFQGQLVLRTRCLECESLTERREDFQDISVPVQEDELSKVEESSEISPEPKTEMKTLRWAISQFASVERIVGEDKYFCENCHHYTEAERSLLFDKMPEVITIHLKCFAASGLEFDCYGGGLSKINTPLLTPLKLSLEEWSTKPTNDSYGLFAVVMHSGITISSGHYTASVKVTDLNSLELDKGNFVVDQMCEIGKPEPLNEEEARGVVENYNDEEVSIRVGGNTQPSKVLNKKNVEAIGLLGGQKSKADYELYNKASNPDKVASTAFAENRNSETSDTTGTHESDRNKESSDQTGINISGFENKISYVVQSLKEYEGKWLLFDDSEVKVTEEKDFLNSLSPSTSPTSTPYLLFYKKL

With `COc1ccc(-c2nc3cnc(N4CCN(C)CC4)nc3n(-c3ccc(OC)cc3)c2=O)cc1`, the Potency in experiment [1] is > 11.4 µM (inactive); in experiment [3], 15.8 µM (active); in experiment [4], > 9.22 µM (inactive); in experiment [5] it was > 46 µM (inactive); in experiment [7], 3.16 µM (active). Further, the activity change, negative = inhibition in experiment [2] was 41.4% (inactive); in experiment [8] (at 57.5 µM (top of the series)), 3.89% (inactive). Besides, the molecule was classed as inactive in [6]. Moreover, the max response is 28.9% in experiment [8] (measured here: cell count channel max response) and 29.8% in experiment [8] (measured here: lipid channel max response). Moreover, the Potency result in [9], in [10], in experiment [11], in experiment [12], in [13] and in experiment [14] was “inactive” in each case.

Consider `O=C(O)/C=C/C(=O)Nc1ccc(OC(F)(F)Cl)cc1`, for which the Potency result in experiment [13] and in experiment [14] was “inactive” throughout. The max response in experiment [15] was 5.17% (inactive).

Turning to `CCC(C)C(N)C(=O)NC(CC(N)=O)C(=O)NC(CC(C)C)C(=O)NC(CCCCN)C(=O)NC(C)C(=O)NC(CC(C)C)C(=O)NC(C)C(=O)NC(C)C(=O)NC(CC(C)C)C(=O)NC(C)C(=O)NC(CCCCN)C(=O)NC(CCCCN)C(=O)NC(C(=O)NC(CC(C)C)C(N)=O)C(C)CC` (stereo not drawn), the Potency entry in experiment [13] and in experiment [14] was “inactive” each time. In addition, the max response in [15] was 16.1% (inactive).

Take `Fc1ccc(Nc2ccnc(-c3ccccc3C(F)(F)F)n2)cc1`: the Potency in experiment [1] was > 11.4 µM (inactive); in [3], 2 µM (active); in experiment [4] it was > 46 µM (inactive); in experiment [5], > 46 µM (inactive); in [14], 50.1 µM (active). Moreover, the activity change, negative = inhibition in experiment [2] was -7.91% (inactive); in [16], -6.61% (inactive). Moreover, in [17], the activity, negative = inhibition is 3.25% (inactive). Also, the outcome in experiment [6] was inactive. In addition, the Potency result in [18], in experiment [19], in experiment [9], in experiment [10], in experiment [11] and in experiment [13] was “inactive” each time. Also, the max response in [15] is -1.83% (inactive).
